Experimental data reported in PubChem BioAssay (NCI).
The panel holds about 83,000 compounds, 20% with a hit somewhere; the sample as a whole holds those more often.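 48-hour exposure, single concentration, 96-well plates; percent growth endpoint where 0 means no net growth. Active: below 10.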 Calls of active or inactive are those of the source.

Each compound was assayed on HCT-15 colon (assay: NCI-60 one-dose screen, 48 h (100 = growth as untreated, 0 = no growth, -100 = all killed)). Conditions: 10 µM.

Row | SMILES | growth
1 | Clc1ccc(/C=C2\CCCC3C2=Nc2ccccc2NC3c2ccc(Cl)cc2)cc1 (stereo not given) | 63.7% (inactive)
2 | CCC(c1ccc(OC)cc1)C(CC)c1ccc(O)c(CN2CCN(C)CC2)c1 (stereo not given) | 1.58% (active)
3 | CC[C@@H](C(=O)[C@H](C)[C@H](O)[C@@H](C)[C@H]1O[C@H]([C@@H](CC)C(=O)N(CC)CC)CC[C@H]1C)C1O[C@]2(C=C[C@@H](O)[C@]3(CC[C@@](C)([C@H]4CC[C@](O)(CC)[C@H](C)O4)O3)O2)[C@H](C)C[C@@H]1C (stereo not given in full) | 9.17% (active)
4 | c1ccc(/C(=N\Nc2ccc3ccccc3n2)c2ccccn2)cc1 | 25.7% (inactive)
5 | O=C(NCCCNS(=O)(=O)c1ccc(Cl)cc1)Nc1ccc(-n2cc(-c3ccncc3)c(-c3ccc(Cl)c(O)c3)n2)cc1 | 36.1% (inactive)
6 | Nc1ncnc2c1ncn2C1(CO)OCC(O)C(O)C1O (stereo not given) | 105% (inactive)
7 | CN(C)CCOc1ccc(-c2nc3sccn3c2-c2ccnc(S(C)(=O)=O)n2)cc1 | 101% (inactive)
8 | CC[C@H]1OC(=O)[C@H](C)[C@@H](O[C@H]2C[C@@](C)(OC)[C@@H](O)[C@H](C)O2)[C@H](C)[C@@H](O[C@@H]2O[C@H](C)C[C@H](N(C)C)[C@H]2O)[C@](C)(OC)C/C(C)=C2/O[C@@]1(C)C=C2C | -33.5% (active)
9 | COc1cc(/C=C2\CCCC3=C2NC(N)=NC3c2cc(OC)c(OC)c(OC)c2)cc(OC)c1OC (stereo not given) | -4.55% (active)
10 | O=[N+]([O-])c1cccc(/C=N/NC(=S)NC23CC4CC(CC(C4)C2)C3)c1 | 96% (inactive)
11 | CNC(=O)c1cc(Oc2ccc3c(c2)sc2nc(-c4ccc(N)cc4)cn23)ccn1 | 11% (inactive)
12 | COc1ccc2c(c1)OC(N)=C(C#N)C2c1cc(OC)c(OC)c(OC)c1 (stereo not given) | 14.2% (inactive)
13 | S=C(NCc1ccccc1)NCc1ccccc1 | 107% (inactive)
14 | CC(=O)OC1C=CC(OC(C)=O)O1 (stereo not given) | 95.4% (inactive)
15 | Cc1ccc(Cl)cc1NC(=O)CCl | 67.2% (inactive)
16 | CCC(C)[C@H](NC(C)=O)C(=O)N[C@@H](CCCNC(=N)N)C(=O)N[C@@H](CCCCN)C(=O)N[C@@H](CC1CCC(O)CC1)C(=O)NC(C(=O)N[C@@H](CCSC)C(=O)N[C@@H](CCCNC(=N)N)C(=O)N[C@@]1(C)CCC/C=C\CCC[C@@](C)(C(=O)NC(C(=O)N[C@@H](CCC(=O)O)C(=O)N[C@@H](CC(C)C)C(=O)N[C@H](C(=O)N[C@@H](CCC(=O)O)C(N)=O)C(C)C)[C@@H](C)O)NC(=O)[C@H](CCC(N)=O)NC(=O)[C@H](CC(C)C)NC(=O)[C@H](CC(C)C)NC1=O)[C@@H](C)O (stereo not given in full) | 100% (inactive)
17 | COc1cc2cc(Oc3ccc(NC(=O)c4cccc(C(F)(F)F)c4)cc3)c(C)nc2cc1OC | 38.3% (inactive)
18 | COC(=O)C1(O)NC(=C(C#N)C#N)C(C#N)=C1C(=O)c1ccc(OC)c(OC)c1 (stereo not given) | 105% (inactive)
19 | COc1ccc(-c2onc(N)c2-c2cc(OC)c3c(c2)OCO3)cc1 | 23.9% (inactive)
20 | NC(N)=N/N=C(\c1ccccc1)C(O)c1ccccc1 (stereo not given) | 111% (inactive)

Row | SMILES | growth
21 | COc1cc2cc(Oc3ccc(NC(=O)c4ccccc4)cc3)c(C)nc2cc1OC | 94.3% (inactive)
22 | CS(=O)(=O)c1nccc(-c2c(-c3cccc(OCc4ccc(F)cc4)c3)nc3sccn23)n1 | 59.2% (inactive)
23 | CCOC(=O)c1cc(C(=O)c2ccc(F)cc2F)n2ccccc12 | 79.9% (inactive)
24 | O=C(N/N=C/c1ccc(Cl)cc1)c1ccccc1Nc1cccc(C(F)(F)F)c1 | 79.1% (inactive)
25 | CC(C)(C)OC(=O)N1CCc2c(sc3ncnc(N/N=C/c4ccccc4Br)c23)C1 | 25.5% (inactive)
26 | CC(C)N(CCOc1ccc(-c2nc3sccn3c2-c2ccnc(S(C)(=O)=O)n2)cc1)C(C)C | 92.8% (inactive)
27 | CN(C)CCCOc1ccc(NC2=C(Cl)C(=O)C(Nc3ccc(OCCCN(C)C)cc3)=C(Cl)C2=O)cc1 | -82% (active)
28 | COc1cccc(C2C(C#N)=C(N)Oc3cc(N)ccc32)c1 (stereo not given) | 40.3% (inactive)
29 | Cc1ccc(NCCN(C)CC(C)O)c2c(=O)c3ccccc3sc12 (stereo not given) | 32.7% (inactive)
30 | CCCCN(CCCC)C(=O)[C@H](CC)[C@@H]1CC[C@@H](C)[C@@H]([C@H](C)[C@@H](O)[C@@H](C)C(=O)[C@H](CC)C2O[C@]3(C=C[C@@H](O)[C@]4(CC[C@@](C)([C@H]5CC[C@](O)(CC)[C@H](C)O5)O4)O3)[C@H](C)C[C@@H]2C)O1 (stereo not given in full) | -5.99% (active)
31 | CC(C)N(CCOc1cccc(-c2nc3sccn3c2-c2ccnc(S(C)(=O)=O)n2)c1)C(C)C | 81.8% (inactive)
32 | NC(=O)c1cccc(-n2ccc3cc(NC(=O)Nc4ccc(Cl)c(C(F)(F)F)c4)ccc32)n1 | 56.6% (inactive)
33 | COc1cccc(-c2nc3sccn3c2-c2cccc(S(C)(=O)=O)c2)c1 | 95.3% (inactive)
34 | COc1ccc(Cl)cc1Nc1nc(C(F)(F)F)ccc1C(=O)N/N=C/c1ccc(Cl)cc1 | 25.4% (inactive)
35 | CCOc1ccccc1/C=N\N=C\c1ccccc1O | 100% (inactive)
36 | CN(C)c1ccc(/C=N/NC(=O)c2ccccc2Nc2cccc(C(F)(F)F)c2)cc1 | 78.2% (inactive)
37 | COc1cc2cc(Oc3ccc(NC(=O)Nc4cccc(C(F)(F)F)c4)cc3)c(C)nc2cc1OC | 15.2% (inactive)
38 | O=C(Nc1cc(Cl)cc2c1-c1ccc(Cl)cc1C2O)C(Cl)Cl (stereo not given) | 82.5% (inactive)
39 | C/C(=N\O)c1ccc(NC(=O)CSc2nnc(-c3ccccc3)n2-c2ccccc2)cc1 | 97.5% (inactive)
40 | CCN(CC)CCCOc1cccc2c1C(=O)c1cccc(OCCCN(CC)CC)c1C2=O | 34.5% (inactive)
